Experimental data: publication PMC5540273 (PLoS ONE, 2017)

Tests used:
Conditions in all cases: concentration: 1 μM, replicates: in singlicate; n = 1
MRCKB = test system: T1, MRCKB
T1 construct: gene CDC42BPB

MST1R = test system: MST1R
MST1 = test system: T2, MST1
T2 construct: gene STK4

MST2 = test system: T3, MST2
T3 construct: gene STK3

MST3 = test system: T4, MST3
T4 construct: gene STK24

MST4 = test system: MST4
MTOR = test system: MTOR
MUSK = test system: MUSK
MYLK2 = test system: MYLK2
MYLK4 = test system: MYLK4
MYLK = test system: MYLK
MYO3A = test system: MYO3A
MYO3B = test system: MYO3B
NDR1 = test system: T5, NDR1
T5 construct: gene STK38

NDR2 = test system: NDR2
NEK10 = test system: NEK10
NEK11 = test system: NEK11
NEK1 = test system: NEK1
NEK2 = test system: NEK2
NEK3 = test system: NEK3
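Also: KINOMEscan kinase panel screen.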

Row | Compound | %Inh (MRCKB) [%] | %Inh (MST1R) [%] | %Inh (MST1) [%] | %Inh (MST2) [%] | %Inh (MST3) [%] | %Inh (MST4) [%] | %Inh (MTOR) [%] | %Inh (MUSK) [%] | %Inh (MYLK2) [%] | %Inh (MYLK4) [%] | %Inh (MYLK) [%] | %Inh (MYO3A) [%] | %Inh (MYO3B) [%] | %Inh (NDR1) [%] | %Inh (NDR2) [%] | %Inh (NEK10) [%] | %Inh (NEK11) [%] | %Inh (NEK1) [%] | %Inh (NEK2) [%] | %Inh (NEK3) [%]
1 | Cc1c(Cn2c(C)nn3c(=O)cc(N4CCO[C@H](C)C4)nc23)cccc1C(F)(F)F [GSK2373690] | 0 | 41 | 2 | 7 | 0 | 0 | 57 | 28 | 2 | 99.8 | 12 | 0 | 0 | 6 | 0 | 6 | 0 | 0 | 24 | 2
2 | COc1cc2ncn(-c3cc(OCCCc4ccccc4)c(C(N)=O)s3)c2cc1OC [GSK205189] | 0 | 14 | 0 | 0 | 11 | 0 | 1 | 50 | 8 | 65 | 23 | 3 | 0 | 0 | 0 | 0 | 0 | 0 | 36 | 0
3 | COC(=O)c1c(-c2ccccc2)c2cc(C)ccc2c(=O)n1Cc1ccccc1 | 0 | 31 | 0 | 21 | 0 | 0 | 0 | 12 | 0 | 0 | 0 | 0 | 0 | 0 | 0 | 0 | 0 | 0 | 0 | 24
4 | CCS(=O)c1ccc(-c2coc3ccc(-c4nnc(C)o4)cc23)cc1 (stereo not drawn) | 0 | 15 | 33 | 0 | 17 | 0 | 2 | 0 | 5 | 4 | 0 | 0 | 3 | 0 | 0 | 5 | 0 | 0 | 0 | 1
5 | COc1cccc(C2=C(Nc3cccc(C(=O)O)c3)C(=O)NC2=O)c1 [SB-390770] | 18 | 2 | 28 | 25 | 0 | 0 | 29 | 15 | 38 | 0 | 0 | 0 | 8 | 0 | 0 | 40 | 36 | 0 | 0 | 0
6 | C[C@@H]1CC[C@H](C(=O)NC2CCCCC2)CN1c1cc(-c2ccc3c(N)n[nH]c3c2)nc(N)n1 [GSK2291363] | 15 | 50 | 12 | 0 | 14 | 0 | 18 | 21 | 11 | 23 | 52 | 36 | 0 | 14 | 7 | 29 | 0 | 10 | 0 | 12
7 | CCC(=O)c1c(-c2ccccc2)c2cc(Cl)ccc2c(=O)n1Cc1ccc(C(=O)O)cc1 | 0 | 6 | 0 | 0 | 0 | 0 | 0 | 0 | 0 | 0 | 0 | 0 | 3 | 0 | 0 | 0 | 0 | 0 | 0 | 22
8 | O=C(Nc1n[nH]c2nc(-c3ccccc3)c(Cl)cc12)C1CC1 [SB-734909] | 6 | 0 | 12 | 50 | 0 | 37 | 19 | 19 | 93.2 | 33 | 37 | 0 | 12 | 8 | 0 | 0 | 11 | 0 | 0 | 33
9 | FC(F)(F)c1ccc(-c2ncn(CCCN3CCOCC3)c2-c2ccncc2)cc1 [SB-217780] | 6 | 28 | 28 | 59 | 35 | 0 | 12 | 0 | 0 | 4 | 4 | 0 | 0 | 3 | 0 | 4 | 0 | 0 | 0 | 9
10 | CC(C)(C)c1ccc(C(=O)Nc2cn3cc(-c4ccccc4)ccc3n2)cc1 | 0 | 26 | 0 | 43 | 0 | 0 | 45 | 0 | 34 | 0 | 23 | 0 | 0 | 35 | 0 | 0 | 0 | 0 | 0 | 36
11 | Cc1ccccc1COc1cc(-n2cnc3cc(Cl)ccc32)sc1C(N)=O [GW813349] | 0 | 0 | 0 | 12 | 0 | 0 | 18 | 0 | 0 | 24 | 5 | 0 | 0 | 3 | 1 | 0 | 0 | 0 | 5 | 13
12 | COc1cc2nccc(Nc3ccc(OCc4ccc(NC(C)=O)cc4)cc3)c2cc1OC.Cl [GW440135] | 0 | 12 | 0 | 20 | 0 | 1 | 15 | 3 | 0 | 0 | 13 | 20 | 0 | 0 | 0 | 12 | 0 | 0 | 0 | 0
13 | CCC(=O)c1c(-c2ccccc2)c2cc(Cl)ccc2c(=O)n1Cc1cc(S(C)(=O)=O)n(CC(F)F)n1 | 0 | 31 | 0 | 0 | 0 | 0 | 7 | 0 | 47 | 1 | 0 | 0 | 0 | 3 | 0 | 5 | 0 | 0 | 0 | 22
14 | Cc1cccc(-c2cc(-c3c[nH]nc3-c3ccccn3)ccn2)c1 [GW679395] | 0 | 60 | 0 | 0 | 4 | 0 | 10 | 0 | 0 | 2 | 32 | 7 | 0 | 15 | 0 | 24 | 0 | 0 | 0 | 3
15 | COc1ccc(-c2cc3c(C)nc(N)nc3n([C@H]3CC[C@H](O)CC3)c2=O)cn1 | 30 | 0 | 0 | 0 | 2 | 0 | 99 | 0 | 4 | 0 | 98.8 | 0 | 0 | 0 | 0 | 0 | 0 | 0 | 0 | 16
